Screening data as filed in PubChem.
Sampled rows, rich in hits. Any-hit rate of the full collection: about 17%.
HT1080 IDH1KD tx: kills HT-1080 cells with IDH1 knockdown | 2% of 360,000 active | Potency, µM (titrated, usually from 46.1 µM), inactives show at the highest dose activity, negative = toxicity, usual class: cytotoxic | HT-1080 IDH1 knockdown viability, ATP luminescence, 48 h | AID 686971;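 note: 0% = DMSO wells and -100% = cell-free medium wells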
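Using the IDH1-knockdown HT-1080 line run in the same batch and compound series as the NT line, viability after 48 h at 37 °C was determined by CellTiter-Glo luminescence and expressed as % activity.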
HepG2 viability: counter-screen for TGF-b inhibitors: cytotoxicity in HepG2 cells; Potency, µM (series often up to 46.1 µM), for the others: at the top dose activity change, negative = cytotoxicity, hits mostly cytotoxic; HepG2 CAGA-GFP viability, ATP luminescence, 18 h; 0.76% of 410,000 active; AID 588856
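CellTiter-Glo luminescence gave cytotoxicity after 18 hours at 37 degrees C. The cells were HepG2 CAGA-GFP in 1% FBS DMEM, stimulated with 500 pg/mL TGF-beta after compound addition. %Activity was normalised to no-cell wells (complete cell-killing) and DMSO (no toxicity), and curves were fitted and classified.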
DT40 TDP1 no CPT: qHTS for Inhibitors of human tyrosyl-DNA phosphodiesterase 1 (TDP1): qHTS in cells in absence of CPT | Potency, µM (top dose mostly 46.2 µM), for inactives: at the highest dose activity change, negative = growth inhibition, hits mostly inhibitors | DT40 Tdp1-/- hTDP1 cells, no CPT, ATP luminescence, 48 h | 15% of 420,000 active; note: % is set by controls: 0 for no effect and ±100 for the full control effect; nearly all actives have a fitted effect of over 55% in size
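Luminescent ATP content (CellTiter-Glo) served as the growth readout. Knockout chicken DT40 cells expressing human TDP1 were exposed to compounds without camptothecin for a minimum 48 hr at 37 °C.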
HT1080NT lethal: kills 2HG-producing HT-1080-NT fibrosarcoma cells; 1.6% of 360,000 active; HT-1080-NT fibrosarcoma viability, CellTiter-Glo ATP luminescence, 48 h; Potency, µM (doses to about 46.1 µM), for the others: at the highest dose activity, negative = less viability, hits mostly cytotoxic; AID 686970;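 note: NT is the 2HG producing partner of a matched IDH1 knockdown line; 0% = DMSO-treated cells and -100% = media-only wells without cells; nearly all actives have a fitted effect of over 55% in size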
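A 48-hour cytotoxicity screen used HT-1080-NT cells plated 2 hours before compound delivery. ATP-based CellTiter-Glo luminescence measured viability, normalized to DMSO and no-cell controls.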
TGFb SMAD3 inh: blocks TGF-b signaling | Potency, µM (titrated, usually from 46.1 µM), without a hit: top-dose activity, negative = inhibition, actives largely listed as inhibitors | 1.2% of 410,000 active | HepG2 CAGA-GFP TGF-b/SMAD3 reporter, GFP fluorescence, 18 h; TGF-beta stimulated, 500 pg/mL final; note: % is set by controls: 0 for no effect and ±100 for the full control effect; nearly all actives have a fitted effect of over 65% in size
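First, reporter cells (HEPG2 CAGA-GFP) rested 2 h at 37 degrees C. Next, compounds were pinned in and TGF-beta added to 500 pg/mL final. After 18 h, GFP was imaged per cell and summed per well.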
DT40 TDP1 CPT: growth inhibition of DT40 Tdp1-/-;hTDP1 cells with camptothecin (screen for TDP1 inhibitors); chicken DT40 Tdp1-/-;hTDP1 cells + 20 nM CPT, ATP luminescence, 48 h; 12% of 420,000 active; Potency, µM (doses to about 46.2 µM), inactives show at the top dose activity change, negative = growth inhibition, usual class: inhibitors; AID 686979; note: % is set by controls: 0 for no effect and ±100 for the full control effect; nearly all actives have a fitted effect of over 55% in size
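Chicken DT40 Tdp1-/- cells stably complemented with human TDP1 were seeded at 400 cells/well in medium containing 20 nM camptothecin, exposed to pin-transferred compounds, and grown at 37 °C for at least 48 hr. Viability was read as ATP luminescence.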
The depositor's hits bear a star; ? = inconclusive; . = no result shown; [ ] = remark or other dose. Calls come from the whole dose curve; as a rule, active = well fitted curve in the direction sought with a large enough effect; inconclusive = small, poorly fitted or top-dose-only effect, or another doubt; inactive = no such curve, though single readings can be large; an effect the other way counts as inactive or inconclusive. Potency is the fitted concentration of half-maximal effect.

SMILES	HT1080 IDH1KD tx	HepG2 viability	DT40 TDP1 no CPT	HT1080NT lethal	TGFb SMAD3 inh	DT40 TDP1 CPT
CN(CC(=O)Nc1ccc(F)c(F)c1F)C(=O)/C=C/c1ccco1	-0.9%	-9.4%	-13.9%	-1.2%	-6.3%	2.7%
N#Cc1ccc(S(=O)(=O)N2CCN(c3nc(-c4ccccc4)nc4ccccc34)CC2)cc1	25.5%	.	?	21.7%	.	-14.7%
Cc1ccc(C(=O)N(CC(=O)Nc2sc(C)c(C)c2C(N)=O)C2CCCC2)cc1	0.1%	-10.2%	18.4µM*	-1.3%	0.8%	20.6µM*
Cc1cc(NC(=O)NCc2ccc3c(c2)CCN3C(=O)c2ccccc2)ccc1Br	.	-3.0%	16.4µM*	.	?	?
CC(=O)c1cccc(NC(=O)c2sc(-n3nc(C)c(Cc4ccc5c(c4)OCO5)c3C)nc2C)c1	.	-3.8%	14.6µM*	.	?	14.6µM*
CC(C)(C)C1COc2ccccc2N1C(=O)c1ccccc1Cl (stereo not drawn)	7.2%	-24.2%	?	11.2%	-11.7%	?
CCCS(=O)(=O)N1CCN(C(=O)COc2ccc(OC)cc2)CC1	17.5%	-13.8%	-12.5%	14.6%	5.1%	-11.8%
O=C(Nc1ccc(C(=O)N2CCN(c3cccc(Cl)c3)CC2)cc1)c1nsc2ccccc12	.	-36.8%	13µM*	.	27.8%	?
CCS(=O)(=O)N1CCC(c2nc(-c3ccc(C(F)(F)F)cc3)no2)CC1	-15.2%	-12.0%	14.1µM*	5.6%	4.1%	8.91µM*
CCN(CC)C(=S)Sc1c(-c2ccccc2)c2cc(Cl)ccc2[nH]c1=O	?	-3.4%	?	-16.8%	?	2.31µM*
COC(=O)c1ccc(COC(=O)CNC(=O)c2cccs2)cc1	3.2%	-2.0%	25.3%	-2.6%	-3.1%	-8.9%
CC1(c2cccc(Br)c2)NC(=O)N(CC(=O)N2CCc3ccccc32)C1=O (stereo not drawn)	-12.3%	-2.8%	?	-3.3%	-16.3%	-2.1%
COc1ccc(C)cc1NC(=O)C(=O)NNC(=O)COc1ccc(Cl)cc1	?	-14.1%	23.1µM*	?	-20.4%	?
O=C(Nc1nnc([C@@H]2C[C@H](O)[C@@H](CO)O2)s1)c1cccc2ccccc12	1.8%	-3.0%	0.7%	12.7%	5.2%	-12.9%
O=C(CN1C(=O)/C(=C/c2ccc(C(F)(F)F)cc2)Sc2ccccc21)NCCCN1CCOCC1	?	-53.3%	?	?	?	25.9µM*
CC(C)Nc1nc(Nc2ccc(C(N)=O)cc2)c2sccc2n1	0.0%	8.8%	?	23.2%	-10.3%	25.9µM*
CCN(CC)c1nc2ccccc2c(N)c1-c1ccccc1	?	-2.0%	20.6µM*	?	?	13µM*
COc1cccc(-c2nc(SCC(=O)Nc3ccc4c(c3)OCCO4)c(-c3ccccc3)[nH]2)c1	.	-15.2%	18.4µM*	.	?	23.1µM*
O=C(Nc1ccc(Nc2ccccc2)cc1)c1c(Cl)cccc1Cl	?	-66.8%	20.6µM*	-20.3%	3.8%	?
O=C(NC(NC(=O)c1c(F)cccc1F)c1ccc([N+](=O)[O-])cc1)c1c(F)cccc1F	?	-5.4%	9.7%	?	10.9%	-6.3%
CC(=O)N1CC(C)Sc2ccc(S(=O)(=O)NC3CCCCC3C)cc21 (stereo not drawn)	-21.2%	-70.8%	-14.4%	-14.4%	-32.1%	?
COc1ccc(-c2csc(N(CCc3ccccc3)C(=O)COc3ccccc3)n2)cc1	-3.6%	-3.2%	?	-6.5%	8.8%	?
CC(=O)Nc1ccc(-c2ccnc3c2CC(C)(C(=O)NCC2CC2)O3)cc1 (stereo not drawn)	13.4%	-25.4%	?	18.1%	-10.7%	-24.7%
CCC(=O)N1CCCC(C)(C(=O)Nc2nccc3cccnc23)C1 (stereo not drawn)	1.5%	18.4%	-5.6%	25.1%	15.7%	-22.0%
CC(OC(=O)c1cc2sccc2n1C)C(=O)NCCc1ccccc1 (stereo not drawn)	?	-12.8%	17.8µM*	?	-12.9%	14.6µM*
SMILES	HT1080 IDH1KD tx	HepG2 viability	DT40 TDP1 no CPT	HT1080NT lethal	TGFb SMAD3 inh	DT40 TDP1 CPT
Cc1cc(N2O[C@]34C=C[C@]25C[C@@H](O)CC[C@]5(C)C3CC[C@]2(C)[C@@H]([C@H](C)/C=C/[C@H](C)C(C)C)CC[C@H]24)no1 (stereo partly drawn)	2.0%	1.3%	9.2µM*	-6.8%	-4.1%	11.6µM*
COc1ccc2c(c1)sc(=N)n2C	-16.4%	-0.6%	18.4µM*	11.8%	19.6%	18.4µM*
Cc1nc(SC(C)C(=O)Nc2ccccc2C)cc(-c2ccccc2)n1 (stereo not drawn)	.	-34.7%	20.6µM*	.	?	14.6µM*
CCC(=O)N(CCC(c1ccccc1)c1ccc2c(c1)OCO2)Cc1ccc(OC(C)C)cc1 (stereo not drawn)	.	-35.7%	?	.	?	?
COc1ccc(-c2noc(-c3cccc(OC)c3OC)n2)cc1	.	-28.5%	?	.	4.6%	?
O=C(Nc1ccc2oc(-c3cccnc3)nc2c1)c1ccc2c(c1)OCCO2	?	-11.8%	?	-22.9%	8.4%	?
Cc1cccc(C(=O)N2CCc3cc(CNC(=O)c4ccc(Br)o4)ccc32)c1	.	-18.7%	?	.	?	18.4µM*
CSc1ccc(/C=N/NC(=O)c2cc(O)cc(O)c2)cc1	-14.6%	-45.9%	2.9%	-20.2%	-25.8%	-7.0%
COc1cc2[nH]c(=S)n(Cc3ccco3)c(=O)c2cc1OC	?	-4.2%	-21.2%	-26.7%	-12.1%	-8.7%
CC(NC(=O)OCc1ccccc1)C(=O)NCC(=O)NC(Cc1ccc(OC(C)(C)C)cc1)C(=O)OC(C)(C)C (stereo not drawn)	9.9%	-3.5%	11.6µM*	-0.4%	-3.1%	20.6µM*
CCOC(=O)C1CCN(c2nc3c(S(=O)(=O)c4ccccc4)nnn3c3ccsc23)CC1	.	-27.7%	20.6µM*	.	-36.0%	14.6µM*
COc1ccc(C)cc1NC(=O)CN(C)S(=O)(=O)c1ccc2c(c1)CC(C)N2C(C)=O (stereo not drawn)	9.1%	0.8%	?	9.9%	-0.1%	23.1µM*
CCOc1ccc(N)c(SSc2cc(OCC)ccc2N)c1	?	10µM*	5.17µM*	?	6.31µM*	2.59µM*
CC(=O)N1CCC(C(=O)Nc2ccc(S(=O)(=O)NCCc3ccccc3)cc2)CC1	-5.4%	-8.5%	-8.4%	-4.8%	4.3%	-2.6%
COc1ccc(NS(=O)(=O)c2cc(NC(=O)C(CC(C)C)NC(N)=O)ccc2N2CCOCC2)cc1 (stereo not drawn)	0.0%	7.8%	11.5%	-1.2%	3.7%	7.8%
O=C(NCc1cccc(Br)c1)c1cnn(-c2ccc(F)cc2)c1-n1cccc1	.	-31.2%	.	.	?	.
